Consider nine compounds from PubChem BioAssay AID624263 (National Center for Advancing Translational Sciences (NCATS), 2012).

Among all 410,000 compounds or so, about 820 (0.2%) were called active. Inconclusive results (about 2%) are left out. Calls come from the whole dose curve; as a rule, active = well fitted activation curve with a large enough effect; inconclusive = small, poorly fitted or top-dose-only effect; inactive = flat fitted curve, though single readings scatter; cell line not stated here. The entries come from a sample that favours actives as a whole. Where a call stands in place of a potency, no number is given.
Potency is the fitted concentration of half-maximal effect.

This test in a line: A Quantitative High throughput Screen to Identify Chemical Modulators of PINK1 Expression. Note: nearly all actives have a fitted effect of over 65% in size. To be noted: PINK1 immunofluorescence, high-content cytometry, 24 h; series mostly up to 76.6 µM. The source says:
The overall goal of this project is to develop new tools for understanding and treating the mitochondrial basis for neurodegenerative disease such as Parkinson's disease (PD). The PINK1 campaign was developed from recent data pointing towards mitochondrial dysfunction as a major contributor to dopaminergic neuron loss. The discovery of PINK1/Parkin mediated mitophagy has highlighted the potential for mitochondrial quality control as a novel target for therapeutic intervention. […] A second aim of this project is the development of chemical probes to study the mechanics of mitochondrial quality control. As the PINK1/Parkin mitophagy pathway is a relative recent discovery, no specific chemical probes are available that modulate the process. Presently, only crude tools that cause nonspecific mitochondrial damage are available. To advance the understanding of mitophagy, specific, well characterized chemicals that target various steps of mitophagy regulation need to be developed. New chemical probes may have the ability to dynamically manipulate mitophagy in model organisms such as rodents and zebrafish, advancing our understanding of the process in development and disease. This HTS campaign seeks to discover an activator of PINK1 expression by modulation at the level of post-translational processing.
The PINK1 assay determines the amount and localization of PINK1 protein in a cell using a combination of immunofluorescence and cell staining. The goal of the assay is to determine small molecules that can increase the expression of Pink1 on or inside the cell's mitochondria (ideally without mitochondrial depolarization) using a stable cell line. Since PINK1 protein is rapidly degraded in un-perturbed cells, compounds that induce the enhancement of PINK1 protein expression are identified by determining PINK1 immunofluorescence in conjunction with a mitochondrial, cell, and nuclear marker post fixation. To facilitate rapid high content screening, the primary assay is run in a decision-based HTS mode where compound titration data collected by laser-scanning microplate cytometers is processed and only promising compound series are passed off for high content drill down.
1 Add cells to black, clear-bottom, low-base 1536-well plates 6 uL (250 cells/well)
2 Incubate in TC incubator (12 hours)
3 Pin compounds or DMSO controls 23 nL (5 concentrations per compound set)
4 Dispense CCCP to control columns
5 Incubate in TC incubator 24 hours
6 Aspirate media and fix cells (5 uL of fixative containing nuclear dye)
7 Incubate 15 minutes at RT
8 Wash in PBSTween (12 uL/well)
9 Wash in PBSTriton (12 uL/well)
10 Aspirate wash and add Blocking buffer (4 uL/well)
12 Aspirate block and add primary antibodies 3.5 (uL/well)
13 Incubate 12 hours at 10 degrees C
14 Wash in PBSTween-20 two times (12 uL/well)
15 Aspirate wash and add secondary antibodies (12 uL/well)
17 Wash in PBSTween (12 uL/well)
18 Wash in PBSTween with cell stain (12 uL/well)
19 Read plates on Acumen EX3 and determine Wells2Cells coordinates
`COc1cccc(N2C(=O)NC(=O)/C(=C\c3cn(C)c4ccccc34)C2=O)c1`: the Potency was 39.8 µM (active). As for `COc1cc([C@@H]2c3cc4c(cc3[C@H](OC(C)=O)[C@H]3COC(=O)[C@H]23)OCO4)cc(OC)c1OC`, the entry is “inactive”; as for `COc1cccc(-c2ccc(O)c(CNC3CN4CCC3CC4)c2)n1` (centres undefined), “inactive”; as for `CCOc1ccc(-c2cc(C)[n+](CCN(CC)CC)c(-c3ccc(OCC)cc3)c2)cc1`, 15.8 µM (active). As for `N#Cc1c(Cl)c(Cl)c(Cl)c(C#N)c1Cl`, the entry is “inactive”; as for `Cn1cc(/C=C/c2nc3ccccc3c(=O)n2-c2ccccc2)c2ccccc21`, “inactive”; as for `c1ccc(N2CC[C@@]3(CCCNC3)C2)nc1`, “inactive”. On to `c1ccc(CN2CC[C@@]3(CCCNC3)C2)cc1`, for which the Potency result is “inactive”. As for `CCc1nc2ccccc2c(=O)n1-c1cccc(OC)c1`, the entry is “inactive”.
